# Screens: PubChem, National Center for Advancing Translational Sciences (NCATS)
# LASV entry inh: Lassa virus entry inhibition; Lassa virus pseudotype entry inhibition, cell reporter; Potency, µM (titrated, usually from 37.9 µM), without a hit: top-dose activity change, negative = inhibition, most hits filed as inhibitors; 300,000 compounds, 1.2% hits; AID 540256; calls by dose curve; tested in HEK293 cells; note: potency is the fitted concentration of half-maximal effect; nearly all actives have a fitted effect of over 50% in size
# Vaccinia Venus: inhibitors of vaccinia virus (Venus reporter) | Vaccinia virus Venus reporter expression, fluorescence | Potency, µM (titrated, usually from 36.5 µM), for the others: at the top dose activity change, negative = inhibition, most hits filed as inhibitors | 330,000 compounds, 0.46% hits | AID 720580; calls by dose curve; tested in A549 cells; note: potency is the fitted concentration of half-maximal effect; nearly all actives have a fitted effect of over 30% in size
# Marburg entry inh: blocks Marburg virus binding to or entry into cells | 300,000 compounds, 1.8% hits | Marburg virus pseudotyped entry inhibition, cell reporter | AID 540276 | Potency, µM (doses to about 37.8 µM), inactives show at the top dose activity change, negative = inhibition, usual class: inhibitors; calls by dose curve; tested in HEK293 cells; note: potency is the fitted concentration of half-maximal effect
# FMDV antiviral: blocks foot and mouth disease virus; FMDV antiviral cell-based qHTS; Potency, µM (highest dose often 57.9 µM), inactives show at the top dose activity change, negative = inhibition, most hits filed as inhibitors; 410,000 compounds, 1.2% hits; calls by dose curve; tested in HEK293T cells; note: read-out not given here; potency is the fitted concentration of half-maximal effect; nearly all actives have a fitted effect of over 45% in size
# Vaccinia mCherry: inhibitors of vaccinia virus infection (mCherry reporter signal) | Vaccinia virus mCherry reporter infection, fluorescence | Potency, µM (series often up to 36.5 µM), for inactives: at the highest dose activity change, negative = inhibition, most hits filed as inhibitors | AID 720579 | 310,000 compounds, 0.63% hits; calls by dose curve; tested in A549 cells; note: potency is the fitted concentration of half-maximal effect; nearly all actives have a fitted effect of over 35% in size
# HCMV antiviral: blocks human cytomegalovirus replication; 410,000 compounds, 4.5% hits; activity change, negative = inhibition, % at 57.5 µM; HFF cells, HCMV-luciferase reporter, 72 h; stronger effect = lower value; in the data active = activity change below about -60%; inconclusive = no clear call, values can overlap the other calls; inactive = above about -39%
#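 Human foreskin fibroblasts infected with luciferase-reporter HCMV at MOI 1 PFU/cell, compounds at two doses. Luciferase measured 72 h post infection; normalized to buffer-only basal and Salinomycin (10uM) controls.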
# An asterisk follows results filed as active; i = inactive; ? = inconclusive; · = no result given; ! = not confirmed by another sample; [ ] = dose if it differs, or a comment. This is a sample that favours compounds with a hit; in the whole collection about 6.5% have one here. % is set by controls: 0 for no effect and ±100 for the full control effect.
SMILES,LASV entry inh,Vaccinia Venus,Marburg entry inh,FMDV antiviral,Vaccinia mCherry,HCMV antiviral
CCCCCCN1C[C@H](O)[C@@H](n2cc(C3CC3)nn2)C[C@H]1c1ccccc1,-1.7%[46.1 µM],·,·,·,·,·
Cc1ccc(C(=O)NCC(=O)NCC(c2cccs2)N2CCOCC2)cc1 (stereo not given),·,·,·,-0.8%,·,7.8
Cc1cccc(N2C(=O)CC(Sc3nccc(C)n3)C2=O)c1 (stereo not given),-4.5%,-10.0%,11.1%,-9.9%,i,-97.6*
Cc1cccc(NC(=S)Nc2cccc(C)n2)n1,24.1%[46.1 µM],-21.9%,?,10.6%,?,46.3
Cc1ccc(S(=O)(=O)/N=C2/C=C(Sc3ncn[nH]3)C(=O)c3ccccc32)c(C)c1,4.11µM*,·,?,·,·,·
O=C(Nc1ccc(N2CCOCC2)c(Cl)c1)c1ccc2c(c1)OCCO2,·,·,·,-16.7%,·,-61.4*
CN(C)CC/C=C1\c2ccccc2COc2ccccc21,?,-8.4%,3.98µM*,-19.4%,-14.5%,-9.6
CC(=O)Nc1ccc(C(=O)Nc2ccc3c(c2)N(C2CCCC2)C(=O)c2ccccc2S3)cc1,6.31µM*,-13.0%,·,?,-19.4%,-83.2*
Cc1cnc(C)c(-c2cc(F)cc3c2OC(CNC(=O)c2cc(Cl)ccc2F)C3)n1 (stereo not given),·,-8.1%,·,-7.2%,-7.9%,·
Cc1ccc(CN2C(=O)C(CC(C)C)Nc3ncnc(N4CCN(c5ccccn5)CC4)c32)cc1 (stereo not given),·,?,·,-8.3%,28.2µM*,-2.6
CSc1nc(-c2ccccc2)c(C#N)c(=O)[nH]1,·,-2.2%,·,-16.9%,-12.5%,-23.6
O=C(Nc1ccc(OC(F)(F)F)cc1)Nc1cccc([N+](=O)[O-])c1,?,10µM*,?,-3.7%,10µM*,-103.6*
Clc1ccc(Cl)c(OCCCCN2CCNCC2)c1,?,-20.0%,11.2µM*,-5.6%,-6.9%,82.9
COc1cc(/C=N/NC(=O)c2cc(-c3cccs3)nc3ccccc23)ccc1O,·,·,·,-21.4%,·,-20.5
CCCCCC[n+]1ccccc1/C=C/c1ccc(N(C)C)cc1,·,i,·,?,i,-97.4*
CN(C)S(=O)(=O)Oc1ccsc1C(=O)Nc1ccccc1Cl,-8.5%,·,-12.1%,-22.7%,·,-13.0
Cc1ccc(C)c(N2CCN(S(=O)(=O)c3cc(C(=O)Nc4ccccc4C(F)(F)F)ccc3F)CC2)c1,-17.6%[46.1 µM],-12.6%,·,-21.3%,-11.1%,-34.6
O=C(Nc1ccccn1)c1onc2c1CCCC2,7.31µM*,-13.7%,?,14.1µM*,i,?
O=[N+]([O-])c1cccnc1SCc1c(F)cccc1Cl,-2.0%[46.1 µM],-13.0%,?,-16.1%,-24.8%,-13.0
COc1cc(Nc2nc(-c3ccccc3)c3cc(C)ccc3n2)cc(OC)c1OC,?,-20.9%,?,?,-29.3%,97.4
N#CCC(=O)N/N=C/c1cc(-c2ccccc2)n(-c2ccc(Cl)cc2)c1-c1ccccc1,?,-1.9%,?,25.1µM*,-17.8%,?
CCC(CC)C(=O)N1CCc2cc(OC)c(OC)cc2C1COc1ccccc1OC (stereo not given),-4.6%[46.1 µM],2.0%,·,-19.9%,7.6%,-11.9
c1ccc2nccnc2c1,·,3.55µM*,·,·,11.2µM*,·
COc1cccc(C2C(C(=O)Nc3cccnc3)=C(C)Nc3nnnn32)c1OC (stereo not given),-19.6%,·,?,10.8%,·,-69.2*
CNc1nc2cnc(Nc3ccc(F)cc3)cc2n1-c1cccc(C(F)(F)F)c1,·,·,·,·,·,3.7
SMILES,LASV entry inh,Vaccinia Venus,Marburg entry inh,FMDV antiviral,Vaccinia mCherry,HCMV antiviral
CCOC(=O)c1c(C)n(S(=O)(=O)c2ccc(C)cc2)c2ccc(NS(=O)(=O)c3ccc(C)cc3)cc12,6.31µM*,-18.8%,-30.0%[46.1 µM],-5.6%,-27.1%,22.7
O=C(COc1ccc(C(=O)c2ccccc2)cc1)NC1CCCCC1,3.0%,-7.0%,?,-18.2%,i,-83.8*
COC(=O)[C@]12OC[C@]34C([C@@H](O)[C@@H]1O)[C@]1(C)CC(=O)C(O)=C(C)[C@@H]1C[C@H]3OC(=O)[C@H](O)[C@@H]24 (stereo not given in full),·,0.891µM*,·,?,?,?
COc1ccc(NC(=O)Nc2cccc(Cl)c2Cl)c(OC)n1,-9.0%[46.1 µM],22.7%,?,17.2%,16.1%,-70.0*
CCC1CN(CCNC(=O)c2ccc3c(c2)OCO3)Cc2cc(OC)ccc2O1 (stereo not given),·,-6.3%,·,46.6%,-13.7%,·
Cc1ccc2oc(=O)c3cc(C(=O)Nc4ccccc4C(N)=O)sc3c2c1,2.2%[46.1 µM],0.6%,11.7%[46.1 µM],12.5%,-5.3%,5.5
COc1ccc(CC(=O)Nc2nc3c(s2)CCCC3)cc1,3.98µM*,-4.8%,2.51µM*,17.3%,-6.6%,-37.0
Cc1cc(-c2ccc(S(=O)(=O)Nc3ccc(Br)c(C)c3)s2)on1,-9.4%[46.1 µM],?,·,12.7%,-7.9%,0.0
CCN(CC)CCCn1c(C)cc2c(c1=O)[C@H](c1ccc(OC)c(OC)c1OC)C(C#N)=C(N)O2,·,·,8.9%,·,·,·
CC1Oc2ccccc2C=C1/C=N/Nc1ccc(C(=O)O)cc1 (stereo not given),·,-22.1%,·,?,12.6µM*,7.6
COc1cc(C(=O)NCCOc2cc(C)ccc2C(C)C)cc(OC)c1OC,2.82µM*,-28.5%,3.16µM*,?,-10.1%,-67.0*
Nn1cnnc1SCC(=O)Nc1ccc(C2CCCCC2)cc1,-0.3%,0.0%,8.7%,·,-2.4%,4.3
CC(C)CC(NS(=O)(=O)c1ccc2[nH]c(=O)c(=O)[nH]c2c1)C(=O)O (stereo not given),0.3%,-2.7%,?,-8.6%,i,-32.5
O=C(O)c1cc(N2N=C(C(F)(F)F)/C(=C/C=C/c3ccco3)C2=O)ccc1Cl,-10.8%,18.1%,?,28.2µM*,1.8%,-90.4*
CCOc1ccc(CCNC(=O)C2=C(C)C(=O)OC23CCCCC3)cc1,-0.2%[46.1 µM],-9.9%,-2.1%[46.1 µM],-10.4%,-17.3%,-30.2
CCCCn1cnc2c(=O)[nH]c(N)nc21,·,-9.6%,·,·,21.8%,·
Cc1ccc(C(=O)Nc2nnc(SCC(=O)N3CCCc4ccccc43)s2)cc1,3.55µM*,-6.3%,?,?,i,-19.8
Cc1c(C#N)c(N)nc2c3c(sc12)NC(=O)CC3c1ccccc1 (stereo not given),1.0%,-8.1%,?,-9.8%,-13.1%,30.9
COc1ccc(-c2[nH][nH]c(=O)c2NC(=O)c2ccccn2)cc1,·,0.5%,·,-0.6%,3.6%,-6.2
COc1cnc(-c2ccccn2)nc1Sc1cccc(Cl)c1,?,·,?,-6.4%,·,-64.4*
Cc1ccc(Cn2ncc3c(N4CCN(Cc5ccc(Cl)cc5)CC4)ncnc32)cc1,?,-18.4%,2.82µM*,?,-26.6%,-82.1*
O=C(COC(=O)CNC(=O)c1ccccc1)Nc1ccc(Cl)cn1,12.3%[46.1 µM],9.3%,?,-2.7%,-4.5%,-60.7*
CC(C)Cc1nc(Cl)c(C#N)c2c1CCCC2,·,·,·,-31.7%,·,-75.5*
CC(=O)NNC(=O)c1[nH]c2ccc(Cl)cc2c1-c1ccccc1,·,·,·,-1.1%,·,-3.5
O=C(NCCc1nnc2n1CCN(Cc1ccccn1)CC2)c1ccc(F)cc1,·,-6.0%,·,-1.1%,-8.5%,·
